Source: PubChem BioAssay
A selection: hits, their analogues and other compounds. The true share with any hit is near 7.1%.
ATXN2 expr inh: Primary qHTS for Inhibitors of ATXN expression; HEK-293 ATXN2-luciferase reporter, luminescence, 24 h; Potency, µM (top dose mostly 57 µM), usual class: inhibitors; hit rate 0.72% among 360,000; AID 1745845, 2022; also: nearly all actives have a fitted effect of over 55% in size
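qHTS (up to 57 uM final) was run with 24 h compound exposure of reporter cells at 37 °C. Each well was multiplexed: SteadyGlo luminescence measured ATXN2-luciferase expression after a fluorogenic Gly-Phe-AFC viability readout (25 uM final).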
IL1B secr inh: qHTS for Inhibitors of Inflammasome Signaling: IL-1-beta AlphaLISA Primary Screen; THP-1 LPS/ATP IL-1B secretion, AlphaLISA, 16 h; hits give low values; activity change, % at 57.5 µM; hit rate 4.7% among 360,000; AID 743279, 2014; in the data active = activity change below about -50%; inconclusive = mostly about -30% to -49%
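Secreted IL-1B measured by AlphaLISA bead assay after 16 h compound exposure of THP-1 cells; compounds (final up to 57.5 uM) added 1 h before LPS (250 ng/mL) and ATP (1.25 mM) stimulation; lower signal means less secretion.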
SW480 rerep: A quantitative high throughput screen for small molecules that induce DNA re-replication in SW480 colon adenocarcinoma cells. SW480 DNA re-replication, Hoechst DNA content imaging, 48 h. Potency, µM (top dose mostly 46.1 µM), actives largely listed as activators. hit rate 1.8% among 340,000; also: nearly all actives have a fitted effect of over 55% in size
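Readout is total intensity of Hoechst-stained nuclei, excited at 405 nm and collected at 500-530 nm. Compound treatment lasted 48 hr at 37 C in 5% CO2 before staining.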
PINK1 expr mod: A Quantitative High throughput Screen to Identify Chemical Modulators of PINK1 Expression | PINK1 immunofluorescence, high-content cytometry, 24 h | Potency, µM (highest dose often 76.6 µM), usual class: activators | hit rate 0.2% among 410,000 | AID 624263, 2012; active = well fitted activation curve with a large enough effect; inconclusive = small, poorly fitted or top-dose-only effect; cell line not stated here; also: nearly all actives have a fitted effect of over 65% in size
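Decision-based qHTS: stable cells, 24 h exposure to five compound concentrations, CCCP as control. Fixed cells stained for PINK1 plus nuclear, mitochondrial and cell markers, cytometer read.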
ATXN viability: Viability Counterscreen for Primary qHTS for Inhibitors of ATXN expression; S2 cells (HEK-293 line with an ATXN2-luciferase reporter) viability, CellTiter-Fluor protease fluorescence, 24 h; hit rate 0.49% among 400,000; Potency, µM (top dose mostly 56.7 µM), most hits filed as cytotoxic; also: nearly all actives have a fitted effect of over 40% in size
MCF10A rerep: A quantitative high throughput screen for small molecules that induce DNA re-replication in MCF 10a normal breast cells; Potency, µM (titrated, usually from 46.1 µM), hits mostly activators; MCF 10A DNA re-replication, Hoechst nuclear intensity, 48 h; hit rate 2.9% among 350,000; also: nearly all actives have a fitted effect of over 50% in size
Each line names hits and unclear results; the compound was inactive in the other large screens. Unless noted, calls follow the shape of the dose curve; as a rule, active = well fitted curve in the direction sought with a large enough effect; inconclusive = small, poorly fitted or top-dose-only effect, or another doubt; inactive = no such curve, though single readings can be large; an effect the other way counts as inactive or inconclusive.

CCOC(=O)C1CCCN(c2cc(C)nc3cc(-c4ccc(Cl)cc4)nn23)C1 (centres undefined)	none
O=C(NC1CC1)c1sc2ccccc2c1Cl	IL1B secr inh inconclusive
COc1cc(C2c3cc4c(cc3OC(N3CCOCC3)C2C)OCO4)cc(OC)c1OC(C)=O (centres undefined)	SW480 rerep inconclusive, MCF10A rerep inconclusive
CC(O)(COc1ccccc1)c1ccc2c(c1)CN(Cc1cccnc1)CCO2 (centres undefined)	none (no result: ATXN2 expr inh, IL1B secr inh, SW480 rerep, MCF10A rerep)
CC(=O)c1ccc(F)c(-c2cc(C)cc3c2OC(CNC(=O)c2csc(C)n2)C3)c1 (centres undefined)	none (no result: ATXN2 expr inh, IL1B secr inh, SW480 rerep, ATXN viability, MCF10A rerep)
COc1ccccc1CN(C)CC(=O)Nc1ccc(Cl)cc1F	MCF10A rerep 1.2µM
CCOc1ccc(S(=O)(=O)N2CCN(C(=O)c3cc([N+](=O)[O-])ccc3N3CCOCC3)CC2)cc1	none
O=C1/C(=C\c2cc([N+](=O)[O-])ccc2O)SC(=S)N1Cc1ccc(Cl)cc1	PINK1 expr mod 14µM, MCF10A rerep inconclusive (no result: ATXN2 expr inh, ATXN viability)
Cc1ccn2c(=O)c(C(=O)NCCc3ccc(S(N)(=O)=O)cc3)c(O)nc2c1	none (no result: IL1B secr inh, SW480 rerep, MCF10A rerep)
COc1ccc(/C=C2\SC(=S)N(Cc3cccnc3)C2=O)cc1C	none
CN(C(=O)c1ccccc1C(=O)OCC(=O)c1ccc(Br)cc1)c1ccccc1	none
Cc1cc(OCCN2CCC(Cc3ccccc3)CC2)ccc1[N+](=O)[O-]	ATXN2 expr inh inconclusive, IL1B secr inh -74, SW480 rerep inconclusive, PINK1 expr mod inconclusive
COC(=O)C1=CN(c2cc(C)cc(C)c2)C=C(C(=O)OC)C1c1cccc(F)c1	IL1B secr inh inconclusive, SW480 rerep inconclusive, MCF10A rerep 3.7µM
CC[n+]1c(C)sc2cc(C)ccc21	ATXN viability inconclusive
COc1ccccc1CNC(=O)c1cc2c(C)nn(Cc3ccc(F)cc3)c2s1	IL1B secr inh -52
C[n+]1c2n(c3ccccc31)N=C(c1ccc(Br)cc1)CS2	ATXN2 expr inh inconclusive, IL1B secr inh -89, ATXN viability inconclusive, MCF10A rerep inconclusive
O=C(Cc1ccc(Br)cc1)Nc1ncc([N+](=O)[O-])s1	IL1B secr inh -54, PINK1 expr mod 25µM, MCF10A rerep inconclusive (no result: ATXN2 expr inh)
COc1ccc(C=CC(=O)C=CC=Cc2ccccc2)cc1	IL1B secr inh -52, SW480 rerep 21µM, MCF10A rerep inconclusive
Cc1ccc(C(=O)Cc2ccccc2)o1	SW480 rerep 1.03µM
COc1ccccc1-c1ccc(/C=C2/C=C(CC(C)C)OC2=O)o1	MCF10A rerep inconclusive
CCOC(=O)/C=C(\C)Sc1cc(=O)oc2ccccc12	IL1B secr inh -52.5, SW480 rerep inconclusive, MCF10A rerep inconclusive
NC(=O)NC(=O)CSc1nnc(-c2ccc(Cl)cc2)n1CC1CCCO1 (centres undefined)	none (no result: ATXN2 expr inh)
CN1CCN(C(=O)c2ccc(CSc3ccc(Cl)cc3)cc2)CC1	IL1B secr inh -62, ATXN viability inconclusive
N#CC1=C(N)Oc2n[nH]c(-c3cccs3)c2C1C1C=CCCC1 (centres undefined)	IL1B secr inh -94
O=C1/C(=C/c2ccncc2)SC(=S)N1Cc1ccccc1	IL1B secr inh -82, SW480 rerep inconclusive, MCF10A rerep inconclusive
COc1ccc(OC)c(CCNC(=O)Cn2nc(C)c3c(C)n(-c4ccc(C)cc4)nc3c2=O)c1	IL1B secr inh -67
NCCCn1cnc2ccccc21	MCF10A rerep 0.58µM
CN(C)c1ccc(/C=C(\Cl)c2nc3ccccc3s2)cc1	ATXN2 expr inh inconclusive, SW480 rerep inconclusive, ATXN viability inconclusive, MCF10A rerep 7.31µM
CCOC(=O)C1=C(C)N=c2s/c(=C\c3ccncc3)c(=O)n2C1c1ccc2c(c1)OCO2 (centres undefined)	IL1B secr inh -67.0, MCF10A rerep inconclusive
O=c1nc(Nc2ccccc2)oc2ccccc12	none
C[n+]1c2n(c3ccccc31)N=C(c1ccccc1)CS2	ATXN2 expr inh inconclusive, IL1B secr inh inconclusive, SW480 rerep inconclusive, PINK1 expr mod inconclusive, MCF10A rerep inconclusive
COc1ccccc1Cc1nc2ccccc2[nH]c1=O	none (no result: IL1B secr inh, SW480 rerep, MCF10A rerep)
Cc1c(C(=O)N2CCCCC2C)sc2ncnc(N3CCc4ccccc4C3)c12 (centres undefined)	IL1B secr inh -97, MCF10A rerep inconclusive
O=C(c1ccccc1)C1CC1c1ccccc1 (centres undefined)	none (no result: ATXN2 expr inh, SW480 rerep, MCF10A rerep)
CCCOc1ccc(C(F)(F)F)cc1NS(=O)(=O)c1ccc(Cl)nc1	ATXN2 expr inh inconclusive, IL1B secr inh -65, SW480 rerep inconclusive, PINK1 expr mod inconclusive, MCF10A rerep inconclusive
Cc1oc2c(c1C(=O)N1CCC(C)CC1)C(=O)c1ccccc1C2=O	ATXN2 expr inh 25µM, SW480 rerep 12µM, ATXN viability 18µM
C=CCOc1ccc(/C=C2/C(=O)ON=C2C)cc1OC	IL1B secr inh -97, SW480 rerep inconclusive, MCF10A rerep inconclusive
CCC(=O)NC(c1ccc(C)cc1)c1cc(Cl)c2cccnc2c1O (centres undefined)	ATXN2 expr inh inconclusive, SW480 rerep inconclusive, ATXN viability inconclusive (no result: IL1B secr inh)
CCC1CCCCN1c1cc(C)nc2cc(-c3cccc(C)c3)nn12 (centres undefined)	IL1B secr inh -98.5, SW480 rerep inconclusive, MCF10A rerep 3.55µM
CCOc1ccc(CCNC(=O)c2ccc3c(c2)N(Cc2ccc(F)cc2)CCS3)cc1	none (no result: IL1B secr inh, SW480 rerep, MCF10A rerep)
O=C(c1ccco1)N1CCN(Cc2cccc([N+](=O)[O-])c2)CC1	none
CC1=NC(C)(C)Cc2ccccc21	none
O=C(c1cc([N+](=O)[O-])ccc1N1CCCCC1)N1CCc2ccccc21	ATXN2 expr inh inconclusive, SW480 rerep 6.5µM, ATXN viability inconclusive, MCF10A rerep 3.7µM
O=C(O)c1ccccc1C(=O)Nc1ccc(Br)c(C(F)(F)F)c1	none (no result: ATXN2 expr inh)
